Measured values from PubChem BioAssay AID1479146 (National Center for Advancing Translational Sciences (NCATS), 2020).
Records with an inconclusive call do not appear. A call without a number means that no potency is given here. Values without a mark were called inactive. Active and inactive are the calls of the source. Calls follow the shape of the full dose curve.

Test: Confirmatory qHTS for Huh7 cytotoxicity: counterscreen for inhibitors of MERS-S pseudo-typed particle cell entry
Settings: viability; series mostly up to 57.1 µM

SMILES | Potency | activity change, negative = cytotoxicity
CN(C)[C@@H](CCOc1cccc2ccccc12)c1ccccc1 | inactive | 
Cc1c(N)nc(C(CC(N)=O)NCC(N)C(N)=O)nc1C(=O)NC(C(=O)NC(C)C(O)C(C)C(=O)NC(C(=O)NCCc1nc(-c2nc(C(=O)NCCCN[C@@H](C)c3ccccc3)cs2)cs1)C(C)O)C(O[C@@H]1O[C@@H](CO)[C@@H](O)[C@H](O)[C@@H]1O[C@H]1O[C@H](CO)[C@@H](O)[C@H](OC(N)=O)[C@@H]1O)c1cnc[nH]1 (some centres not stated) | inactive | 
CC(C)C(=O)Oc1ccc(CO)cc1[C@H](CCN(C(C)C)C(C)C)c1ccccc1 | inactive | 
Cc1cn([C@H]2C[C@H](N=[N+]=[N-])[C@@H](CO)O2)c(=O)[nH]c1=O | inactive | 
C=CC1(C)CC(=O)C2(O)C(C)(O1)C(OC(C)=O)C(OC(=O)CCN(C)C)C1C(C)(C)CCC(O)C12C (configuration not stated) | inactive | 
C[C@]12CC[C@H](O)C[C@H]1CCC1C2CC[C@]2(C)[C@@H](c3ccc(=O)oc3)C[C@H]3O[C@]132 (some centres not stated) | 15.2 µM (active) | 
COc1c(OCCCN2CCOCC2)ccc2c3n(c(=NC(=O)c4cnc(N)nc4)nc12)CCN3 |  | -10.8% [at 11.2 µM]
CCOc1cc2ncc(C#N)c(Nc3ccc(OCc4ccccn4)c(Cl)c3)c2cc1NC(=O)/C=C/CN(C)C |  | -7.24% [at 11.2 µM]
C=CC(=O)Nc1cc(Nc2nccc(-c3cn(C)c4ccccc34)n2)c(OC)cc1N(C)CCN(C)C | 10.8 µM (active) | 
CC[C@H](C)C(=O)O[C@H]1C[C@@H](C)C=C2C=C[C@H](C)[C@H](CC[C@@H]3C[C@@H](O)CC(=O)O3)[C@H]21 | inactive | 
COc1cc([C@@H]2c3cc4c(cc3C(O[C@@H]3O[C@@H]5CO[C@@H](c6cccs6)OC5[C@H](O)[C@H]3O)C3COC(=O)[C@@H]32)OCO4)cc(OC)c1O (some centres not stated) | 5.41 µM (active) | 
CC(C)C[C@H](NC(=O)[C@H](CCc1ccccc1)NC(=O)CN1CCOCC1)C(=O)N[C@@H](Cc1ccccc1)C(=O)N[C@@H](CC(C)C)C(=O)[C@@]1(C)CO1 | 0.192 µM (active) | 
CC(CN(C)C)CN1c2ccccc2CCc2ccccc21 (configuration not stated) | inactive | 
CCCCCCCCCCCCOCCOCCOCCOCCOCCOCCOCCOCCOCCO | inactive | 
CCCCCCOC(=O)NC(=N)c1ccc(NCc2nc3cc(C(=O)N(CCC(=O)OCC)c4ccccn4)ccc3n2C)cc1 | inactive | 
CCCCN=C(N)N=C(N)N | inactive | 
CCc1c2c(nc3ccc(OC(=O)N4CCC(N5CCCCC5)CC4)cc13)-c1cc3c(c(=O)n1C2)COC(=O)[C@]3(O)CC | inactive | 
C/C=C(/C)C(=O)O[C@H]1C(C)=CC23C(=O)C(C=C(CO)[C@@H](O)[C@]12O)[C@H]1[C@@H](C[C@H]3C)C1(C)C (some centres not stated) | inactive | 
CN1CCC(=C2c3ccccc3CCc3sccc32)CC1 | inactive | 
CN(C)CCC=C1c2ccccc2C(C)(C)c2ccccc21 | inactive | 
O=c1c(C2CC(c3ccc(-c4ccc(Br)cc4)cc3)Cc3ccccc32)c(O)sc2ccccc12 (configuration not stated) | inactive | 
CN1CCC(=C2c3ccccc3C=Cc3ccccc32)CC1 | inactive | 
CCn1cc(C(=O)O)c(=O)c2cc(F)c(N3CCNC(C)C3)c(F)c21 (configuration not stated) | inactive | 
C=C(C)[C@H]1Cc2c(ccc3c2O[C@@H]2COc4cc(OC)c(OC)cc4[C@@H]2C3=O)O1 | 6.81 µM (active) | 
N/C(=N\N=C\c1ccc(Cl)cc1)N/N=C/c1ccc(Cl)cc1 | inactive | 
COc1cc2nccc(Oc3ccc(NC(=O)NC4CC4)c(Cl)c3)c2cc1C(N)=O | inactive | 
CC(C)OC(=O)OCOP(=O)(CO[C@H](C)Cn1cnc2c(N)ncnc21)OCOC(=O)OC(C)C | inactive | 
